Each structure is given as a SMILES string. Inconclusive results are not listed. Entries that show only a call come without a potency. Active and inactive are the calls of the source. The call rests on the fitted dose curve; in most records, active means well fitted inhibition curve with a large enough effect; inconclusive means small, poorly fitted or top-dose-only effect; inactive means flat fitted curve, though single readings scatter.

The target in this test is Calcium and integrin-binding protein 1 (Homo sapiens) (UniProt Q99828). Nature of the test: Primary qHTS for Identification of Calcium Integrin Binding Protein 1 (CIB1) Competitor (AID 1508620).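 Further: GST tagged CIB1 binding a fluorescein labelled alphaIIb integrin peptide tracer; top concentration of the series differs between compounds.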 As to conditions: CIB1-GST / FITC-alphaIIb peptide fluorescence polarization; series mostly up to 114 µM. A digest of the protocol: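 CIB1-GST (1 uM final) and compound incubated 15 min at room temperature before adding FITC-alphaIIb peptide tracer (100 nM final). Competition for binding read by fluorescence polarization (ex 480, em 540) after another 15 min at room temperature.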
Chain of Calcium and integrin-binding protein 1 (Homo sapiens) (Q99828 whole entry, looked up): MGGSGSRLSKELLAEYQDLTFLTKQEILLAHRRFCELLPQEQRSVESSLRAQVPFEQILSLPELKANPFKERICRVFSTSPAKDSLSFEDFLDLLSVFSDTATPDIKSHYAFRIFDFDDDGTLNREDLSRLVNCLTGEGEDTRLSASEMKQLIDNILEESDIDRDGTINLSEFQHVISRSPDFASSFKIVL
On the technique in general: Quantitative high-throughput screening tests each substance at several concentrations.
Take `Cc1ccccc1-c1nc(NCc2ccc(-c3cccnc3)cc2)c2ccccc2n1`: the Potency result is “inactive”.

In the case of `CCC(=O)NC(c1cc(Cl)c2cccnc2c1O)C1CC1` (stereo not given), the Potency entry is “inactive”.

Turning to `NC(=O)C1CCN(c2nccc(-c3ccc(Br)cc3)n2)CC1`, the Potency entry was “inactive”.

In the case of `CN1CCOc2ccc(S(=O)(=O)N3CCN(S(=O)(=O)c4c(F)cccc4F)CC3)cc21`, the Potency entry is “inactive”.

For `CCOC(=O)c1cccc(-n2cccc2/C=C2\NC(=O)N(CC(=O)O)C2=O)c1`, the Potency entry was “inactive”.

As for `COc1cc(OC)c(C(CC(=O)N2CC(C)CC(C)C2)c2ccc3c(c2)OCO3)c(OCC(N)=O)c1` (stereo not given), the Potency entry was “inactive”.

Consider `N#CN1CCC(NS(=O)(=O)c2cccc(C(F)(F)F)c2)CC1`, for which the Potency entry was “inactive”.

Regarding `NNC(=O)C(C(=O)OCc1ccccc1)c1ccccc1` (stereo not given), the Potency result is “inactive”.

For the compound `COc1ccc(C(=O)N(Cc2ccco2)Cc2ccco2)c(O)c1`, the Potency entry is “inactive”.

As to `CCNC(=O)c1ccc(-c2ccc3ncnc(NCCc4cnc[nH]4)c3c2)o1`, the Potency result is “inactive”.

Turning to `CC(=O)c1ccc(N2CCN(S(=O)(=O)c3ccc4c(c3)OCC(=O)N4)CC2)cc1`, the Potency result is “inactive”.

Turning to `CS(=O)(=O)c1ccc(C(=O)OCC(=O)N2CCOCC2)cc1[N+](=O)[O-]`, the Potency entry is “inactive”.

As for `O=[S+]([O-])(c1ccc2ncsc2c1)N1CCN([S+](=O)([O-])c2c(F)cccc2F)CC1`, the Potency result was “inactive”.

For `CCOC(=O)c1c(/C=N/Nc2ccccc2)c2sc(C)cc2n1C`, the Potency result was “inactive”.

With `CC(C)(C)NS(=O)(=O)c1cccc(Nc2nn3c(=O)c4ccccc4nc3s2)c1`, the Potency result is “inactive”.

`CN(C)c1cccc(-c2csc(N3CCC(C(N)=O)CC3)n2)c1`: the Potency entry was “inactive”.

For the compound `CC(=O)NC(c1cccs1)c1cc(F)c2cccnc2c1O` (stereo not given), the Potency entry is “inactive”.

As for `Cc1cnc(-c2ccccc2C(C)C)nc1NCc1ccc(C2CCCNC2)cc1` (stereo not given), the Potency result was “inactive”.

Turning to `Cc1ccc2nc3sc(C(=O)NCCCN(C)C)cc3cc2c1`, the Potency entry was “inactive”.

As for `COc1ccc(C2=Nn3c(nnc3-c3cccc(OC)c3OC)SC2)c(OC)c1`, the Potency entry was “inactive”.

Regarding `O=C(O)c1ccc2c(c1)C(=O)N([C@H](Cc1ccccc1)C(=O)O)C2=O`, the Potency entry is “inactive”.

Regarding `COc1ccc(N2C(=O)c3ccccc3S2(=O)=O)cc1`, the Potency entry was “inactive”.

`COc1ccc(O)c(C2Nc3ccccc3C(=O)N2Cc2ccccc2)c1` (stereo not given): the Potency result is “inactive”.

For `CCN(CCc1cn(C)cn1)c1ncnc2ccc(-c3ccc4c(c3)OCO4)cc12`, the Potency entry is “inactive”.

`Cc1cccc(CNc2ncnc3ccc(-c4cccc(C)c4)cc23)c1`: the Potency entry is “inactive”.

`Cc1cc(N[S+](=O)([O-])c2ccc3c(c2)CCC(=O)N3C)ccc1F`: the Potency result is “inactive”.

Take `Cc1cccc(CNc2ncnc3ccc(-c4ccccc4Cl)cc23)c1`: the Potency entry was “inactive”.

As for `Cc1nc(C)c(-c2ccc3ncnc(NCCc4cnc[nH]4)c3c2)s1`, the Potency entry was “inactive”.

Regarding `c1nc(NCC2CCCCC2)c2cc(-c3ccc4c(c3)OCO4)ccc2n1`, the Potency entry was “inactive”.

Consider `O=C(CCc1ccccc1)Nc1cccc([S+](=O)([O-])Nc2ccccc2F)c1`, for which the Potency entry is “inactive”.

Regarding `Cc1cc(C)nc(NC(=S)N2CCN(c3nc4ccccc4s3)CC2)c1`, the Potency entry is “inactive”.

For the compound `N#Cc1nc(Nc2cc(F)cc(F)c2)c2ncn(CCCO)c2n1`, the Potency entry is “inactive”.

With `Cc1cccc(CNc2ccnc(-c3cccc(C(F)(F)F)c3)n2)c1`, the Potency result is “inactive”.

`CN(C)CCCNc1ncnc2ccc(-c3ccc4c(c3)OCO4)cc12`: the Potency result is “inactive”.

`Cc1cc(C)n2ncc(C(=O)N3CCCC3)c2n1`: the Potency entry was “inactive”.

Turning to `O=C(CNC(=O)c1ccccc1Cl)OC(C(=O)Nc1cc(C(F)(F)F)ccc1Cl)c1ccccc1` (stereo not given), the Potency result was “inactive”.

For the compound `O=C1Nc2ccccc2/C1=C/c1cccc(C(=O)O)c1`, the Potency result was “inactive”.

Take `N#Cc1c(-c2cc(C(F)(F)F)cc(C(F)(F)F)c2)no[n+]1[O-]`: the Potency entry is “inactive”.

On to `CCOC(=O)c1[nH]c2c(c1C)C(=O)CC(c1ccco1)C2` (stereo not given), for which the Potency result was “inactive”.

In the case of `Cc1ccc(/C=C/C(=O)Nc2cccc([S+](=O)([O-])Nc3ccccc3F)c2)cc1`, the Potency entry is “inactive”.

Source of the values: PubChem BioAssay (NCATS).
